Laboratory results reported in PubChem BioAssay (Tox21).
Unmarked numbers belong to inactive results. A call without a number means that no potency is given here. Active and inactive are the calls of the source. The call rests on the fitted dose curve.

Biological target: Gonadotropin-releasing hormone receptor (Homo sapiens) (UniProt P30968)
Experiment: Human gonadotropin-releasing hormone receptor (GnRHR) small molecule agonists, calcium flux assay in GnRHR-HEK293 cells (AID 1920063); further: nearly all actives have a fitted effect of over 35% in size
Method in brief: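 Stable human GnRHR HEK293 line. 18 h plating, then calcium dye for 1 h at 37 C. Agonist-mode compound addition from DMSO stocks; fluorescence monitored 3 min.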
Potency means the concentration at half of the fitted maximal effect.

Gonadotropin-releasing hormone receptor (Homo sapiens), sequence (P30968 whole entry, looked up): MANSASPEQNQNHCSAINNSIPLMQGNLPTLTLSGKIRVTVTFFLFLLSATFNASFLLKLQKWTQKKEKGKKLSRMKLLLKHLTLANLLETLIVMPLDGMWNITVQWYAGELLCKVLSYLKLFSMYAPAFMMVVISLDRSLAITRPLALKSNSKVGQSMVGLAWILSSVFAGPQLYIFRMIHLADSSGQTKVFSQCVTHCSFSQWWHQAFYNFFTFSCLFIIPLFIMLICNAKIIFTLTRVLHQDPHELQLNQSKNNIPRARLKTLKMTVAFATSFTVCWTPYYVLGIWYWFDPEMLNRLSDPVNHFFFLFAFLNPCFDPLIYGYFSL

SMILES | Potency | activity change
CNC1CCCN(c2c(F)cc3c(=O)c(C(=O)O)cn(C4CC4)c3c2OC)C1 (centres undefined) | inactive | 
CCOC(C)OCC | inactive | 
COC1CCC=CO1 (centres undefined) | inactive | 
COc1ccc(OC)c(Cl)c1 | inactive | 
NNC(=O)CCCCC(=O)NN | inactive | 
Cc1ccc(S(=O)(=O)C(I)I)cc1 | 38.9 µM (active) | 
CC[N+](CC)(CC(=O)Nc1c(C)cccc1C)Cc1ccccc1 (tested in a mixture with another compound) | inactive | 
CC(=O)CCC1=C(C)CCCC1(C)C | inactive | 
CCO[Si](CCCSSSSCCC[Si](OCC)(OCC)OCC)(OCC)OCC | inactive | 
Cc1nccn1-c1ccc(Sc2cccc(C3(C(N)=O)CCOCC3)c2)cc1 | inactive | 
COc1nc(C)nc(Cl)c1NC1=NCCN1 | inactive | 
Clc1ccc2nsnc2c1NC1=NCCN1 | inactive | 
CC(CSC(=O)c1ccccc1)C(=O)N1C[C@@H](Sc2ccccc2)C[C@H]1C(=O)O (some centres undefined) |  | -1.85% [at 11.8 µM, active compounds read high]
O=S(=O)(O)c1ccc(Nc2nc(Nc3ccc(/C=C/c4ccc(Nc5nc(Nc6ccc(S(=O)(=O)O)cc6)nc(N(CCO)CCO)n5)cc4S(=O)(=O)O)c(S(=O)(=O)O)c3)nc(N(CCO)CCO)n2)cc1 | inactive | 
CCOC(=O)OCC | inactive | 
CC(C)CC(C)(C)C | inactive | 
CCCCOCC(C)OCC(C)O (centres undefined) | inactive | 
CCOc1ccc(OCC)c(Cl)c1 | inactive | 
CCC1(c2cnc[nH]2)Cc2ccccc2C1 | inactive | 
CC(C)(C)c1ccc(N)cc1 | inactive | 
Oc1ccc2c(c1)Cc1ccccc1-2 | inactive | 
CC(C)OC(=O)CCC(=O)OC(C)C | inactive | 
CCC(C)(C)OC | inactive | 
COc1cc(/C=C/C(=O)CC(=O)/C=C/c2ccc(O)c(OC)c2)ccc1O | 39.2 µM (active) | 
